The list is not random: actives were taken first. Their share in the collection is about 0.44%.
ABCB6 inh MLPCN: human ABCB6 transporter inhibition; K562-ABCB6 porphyrin accumulation, flow cytometry, 1 h; hits give low values; Q9NP58; 360,000 compounds, 0.19% hits; fluorescence ratio to DMSO, % at 10 µM;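 active means fluorescence ratio to DMSO below 75%, the collection mean minus 3 SD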;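 further: signal is porphyrin accumulated inside mitochondria; 100% equals median channel fluorescence of DMSO control wells; lower ratio means ABCB6 inhibition with less porphyrin fluorescence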
VLA-4 inh: inhibition in a human VLA-4 binding assay; VLA-4 expressing cells, ligand binding flow cytometry; inhibition, % (about 7 µM as worked out from the volumes in the protocol); 330,000 compounds, 0.2% hits; AID 2557; in the data active means inhibition above about 50%
PolyA inhibitor: inhibitors of polyadenylation in S. cerevisiae | S. cerevisiae SKY197-pL101 polyadenylation reporter, beta-gal luminescence; efflux-impaired pdr1/pdr3 knockout yeast; score 100 = 6 SD above DMSO | activity score, % at 12 µM | 300,000 compounds, 0.02% hits | AID 1875;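 active means lowest replicate activity score at least 50, where 100 means six control SD above control mean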;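 further: yeast exposed to compound for 9 h at 30 °C; higher score means more reporter readthrough which indicates perturbed polyadenylation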
GASC-1 inh: blocks human GASC-1 demethylase activity; inhibition, % at 2.35 µM; GST-JMJD2C(1-420) H3K9me3 demethylation, DELFIA europium; Q9H3R0; 330,000 compounds, 0.069% hits; AID 2099;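 active means more than half of a compound's replicate wells show inhibition beyond 50%, single wells judged on their own value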;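 further: signal counts dimethyl H3K9 product captured on neutravidin plate; 0% = median of DMSO wells and 100% = 0.3 times that DMSO median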
Target sequence (Q9H3R0 1-420 limits assumed): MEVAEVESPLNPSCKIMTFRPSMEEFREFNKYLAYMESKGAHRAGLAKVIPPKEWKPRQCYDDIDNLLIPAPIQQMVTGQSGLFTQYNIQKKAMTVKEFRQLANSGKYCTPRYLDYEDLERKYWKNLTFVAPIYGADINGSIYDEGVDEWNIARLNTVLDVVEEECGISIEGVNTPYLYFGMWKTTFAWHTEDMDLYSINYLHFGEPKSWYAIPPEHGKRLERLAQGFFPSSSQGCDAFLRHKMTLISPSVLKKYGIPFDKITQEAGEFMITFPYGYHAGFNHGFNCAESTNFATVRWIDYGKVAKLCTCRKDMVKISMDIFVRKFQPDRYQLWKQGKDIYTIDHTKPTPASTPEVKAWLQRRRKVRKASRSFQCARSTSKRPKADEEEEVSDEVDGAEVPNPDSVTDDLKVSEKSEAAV
VLA-4 mod pick: human VLA-4 allosteric modulation in cherry picked compounds. shares compounds with VLA-4 inh. U937 cells, HUTS-21 LIBS mAb binding, flow cytometry; LDV ligand present at threefold Kd. inhibition, % at 6.7 µM. 1,300 compounds, 2% hits. AID 2813; in the data active means inhibition above about 40%;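 further: 0% = ligand without compound and 100% = no ligand background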
* hit, by the source's call; x = no result given.

SMILES | ABCB6 inh MLPCN | VLA-4 inh | PolyA inhibitor | GASC-1 inh | VLA-4 mod pick
COc1cccc(OC)c1OCCCCc1c(C)n[nH]c1C | 97.0 | 58.6* | -3.6 | x | 2.6
COCCNC(=S)N/N=C(\C)c1ccc(OC)cc1 | 98.0 | 8.7 | 13.3 | -15.4 | x
CCC1=NN(C(=O)Cc2ccc([N+](=O)[O-])cc2)C(O)(C(C)(C)C)C1 (stereo not drawn) | 96.0 | 57.7* | 2.9 | 10.5 | -5.8
COc1cc(C)nc(NS(=O)(=O)c2ccccc2Cl)n1 | 99.0 | 5.3 | 14.1 | 2.5 | -0.8
CCN(C[C@H]1N[C@@](Cc2ccccc2)(C(=O)OC)[C@H]2C(=O)N(Cc3ccccc3)C(=O)[C@@H]12)C(=O)c1ccc(F)cc1 | 95.0 | 4.9 | x | x | 2.0
Cc1ccc(C(=O)N2CCN(c3ncccn3)CC2)cc1NC1=NC2CS(=O)(=O)CC2S1 (stereo not drawn) | 98.0 | -1.6 | 7.7 | 35.7 | x
COc1ccc(CCNC(=O)C/C(C)=N/NC(=O)C2CCCCC2)cc1OC | 98.0 | 15.0 | 1.1 | -16.7 | x
CCNc1oc(-c2ccc(OC)cc2)nc1S(=O)(=O)c1ccc(Br)cc1 | 90.0 | 21.1 | 5.6 | -12.2 | x
COC(=O)[C@]1(Cc2ccccc2)N[C@H](CN(C)C(=O)Nc2ccc(OC)cc2)[C@@H]2C(=O)N(Cc3ccccc3)C(=O)[C@@H]21 | 94.0 | -2.1 | x | -54.3 | 5.1
CCOc1ccc(NC(=O)C2CCN(S(=O)(=O)c3ccc4c(c3)C(C)(C)C(=O)N4C)CC2)cc1 | 103.0 | -2.4 | 9.3 | 90.6 | 1.3
O=C(NCc1ccc(Cl)cc1)N1CCOCC1 | 99.0 | 0.0 | 2.0 | -0.5 | x
O=C(NC1CC1)c1ccc2nc([C@H]3C[C@H](O)[C@@H](CO)O3)[nH]c2c1 | 98.0 | x | x | x | x
COc1ccc(/C=C/C(=O)Nc2ccccc2C(=O)NCC(c2ccc(OC)cc2)N(C)C)cc1 (stereo not drawn) | 99.0 | 53.9* | 14.1 | 32.1 | 0.7
CCc1cccc(NC(=O)CCCn2nc(C)c3c(C)n(-c4ccccc4)nc3c2=O)c1 | 89.0 | 4.3 | -2.7 | -11.2 | x
CC1(C(=O)Nc2cccc(C(F)(F)F)c2)Cc2c(-c3cccc(C(F)(F)F)c3)ccnc2O1 (stereo not drawn) | 97.0 | x | x | x | x
CC(=O)Nc1cccc2ccc(O)cc12 | 108.0 | x | x | x | x
COc1ccc(CNCCNC(=O)c2cccs2)cc1OC | 98.0 | 65.1* | 6.1 | -3.2 | -0.2
CCOc1ccc2[nH]c(C(=O)N/N=C/c3ccc(OC)cc3)cc2c1 | 97.0 | 55.6* | -1.1 | -3.5 | 34.2
CCOc1ccc(C(=O)NCCC2=CCCCC2)cc1OCC | 97.0 | 51.8* | -18.1 | 1.9 | -1.4
C/C(CC(=O)Nc1cccc2c1CCCC2)=N\NC(=O)c1cccc2ccccc12 | 94.0 | 42.7 | 22.5 | -3.3 | 2.1
COc1ccc(N2CCN(C(=O)CCc3nnc4ccc(N5CCC(C)CC5)nn34)CC2)cc1 | 89.0 | -0.4 | 3.3 | 8.2 | x
Cc1ccc(N(CC(=O)NCC2CCCO2)C(=O)CCC(=O)Nc2ccccn2)cc1C (stereo not drawn) | 145.0 | -6.1 | 17.9 | 2.4 | x
c1ccc(Nc2cc(-c3ccccc3)nc3ncnn23)cc1 | 99.0 | 2.8 | -9.8 | -13.7 | x
COc1ccc(OC)c(C2C(C#N)=C(N)N(N(C)C)C3=C2C(=O)CC(C)(C)C3)c1 (stereo not drawn) | 99.0 | 9.6 | 10.7 | -25.8 | x
CN(CCOc1ccc(F)cc1)Cc1ccccc1 | 96.0 | 13.2 | -17.6 | 4.2 | x
COc1ccc(N(CC(=O)Nc2cccc(OC)c2)S(=O)(=O)c2c(C)nn(C)c2C)cc1 | 99.0 | 0.1 | x | x | 6.3
Cc1ccc(C(C(=O)NCCc2ccccc2)N(C(=O)c2csnn2)C2CC2)o1 (stereo not drawn) | 106.0 | 54.4* | 16.4 | 2.6 | 6.4
COc1ccc(-c2cc(C(=O)N3CCN(c4ncccn4)CC3)c3ccccc3n2)cc1OC | 97.0 | -9.2 | x | -0.5 | x
Cc1cccc(-n2cnc3cc(C(=O)NCCN4CCOCC4)ccc32)c1 | 97.0 | x | x | x | x
COc1ccc(C)cc1NC(=O)COC(=O)C1COc2ccccc2O1 (stereo not drawn) | 94.0 | 15.6 | x | 2.0 | x

Compound activity as filed in PubChem.
